# Screens: PubChem BioAssay, Center for Chemical Genomics, University of Michigan
# Most compounds without a hit are left out; they make up all but 0.86% or so of the library.
# CDC25B-CDK2 inh: human CDC25B-CDK2/CyclinA binding inhibition; P30305+P24941; HTRF CDC25B-CDK2/CyclinA binding, anti-His/anti-Flag; active compounds read high; z-score (concentration not given with the values); hit rate 0.72% among 94,000; AID 1259370; in the data active = z-score above about 3.2
# HIV TAR-Tat: HIV-1 TAR-Tat binding disruption | HIV-1 TAR RNA, Tat peptide displacement FRET; active compounds read high | z-score (no concentration beside the values) | hit rate 0.6% among 100,000; active = z-score of 3 or more in at least 2 runs
# Numbers without * were called inactive; / = no result given.
SMILES,CDC25B-CDK2 inh,HIV TAR-Tat
COC(=O)C1=C(C(=O)OC)SC(=C2C(=S)C(C)(C)Nc3cc(C)ccc32)S1,13*,1.5
CN1CCc2c(sc(N)c2C#N)C1,/,-0.14
O=C1CC(CSc2nccc(-c3cccnc3)n2)=NN1c1ccc(Cl)cc1,-0.37,/
CCCN1C(=O)C2(/C(=C(/O)c3ccc(C)c(F)c3)C(=O)C(=O)N2CC2CCCO2)c2ccccc21 (stereo unspecified),-0.53,-0.71
CCOC(=O)c1c(-c2ccccc2)c2oc3ccccc3c2[nH]c1=O,0.22,0.85
Cc1cc2c3c(C)n(C4CCCCC4)c(C)c3c(C)nn2c1,0.79,/
CCc1nnc2sc(/C=C/c3ccco3)nn12,-1.1,8.4*
O=C(O)c1cc(-c2cc(C(=O)O)c3ccccc3n2)nc2ccccc12,1.6,1.1
CCOC(=O)c1sc(=S)n(-c2ccc(Cl)cc2)c1N,/,1.5
CCOc1ccccc1N(C)C(=O)c1noc2c1COc1ccccc1-2,-1,0.36
CCc1c(C)nc2ncnn2c1Sc1nnc(N)s1,-2.7,1.2
Cn1c(=O)c2c(c3ccccc31)OC(=O)CC2c1ccccc1 (stereo unspecified),-0.44,-0.31
CCOC(=O)[C@@H]1Nc2ccc(C(=O)O)cc2[C@@H]2C=CC[C@H]12,15*,17*
O=C(NC1CC1)c1ccc(NC(=O)c2nsc3ccccc23)cc1,-3.1,2.2
Clc1ccc(-c2cncn2N2CCCCC2)cc1,-3.7,/
OC(CNCc1cc(Cl)cc(Cl)c1)COc1ccc(Cl)c(Cl)c1 (stereo unspecified),-1.8,/
Cn1c(C2=C(O)CN(c3ccc(Oc4ccccc4)cc3)C2=N)nc2ccccc21,-0.99,1.4
O=c1cc(-c2ccccc2)oc2cc(O)c(O)cc12,/,29*
CCC(=O)N1CCc2cc(Br)cc(S(=O)(=O)NCC3CCCN3CC)c21 (stereo unspecified),4.5*,/
CC1CN(Cc2c(O)ccc3c(=O)c(-c4ccccc4)c(C(F)(F)F)oc23)CC(C)O1 (stereo unspecified),0.01,0.4
Cc1ccc(C2CC(=O)N3CN(c4ccc(CCO)cc4)CSC3=C2C#N)cc1 (stereo unspecified),7.1*,-0.54
NNc1nc2ccccc2[nH]c1=S,5.5*,/
N#CC1=C2SCN(c3ccccc3F)CN2C(=O)CC1c1cccc(F)c1 (stereo unspecified),6.6*,0.19
COCCCNC(=O)c1c(NC(=O)c2snnc2C)sc2c1CCCC2,-0.05,1.5
CCCCCCS(=O)(=O)CC#N,-0.32,/
SMILES,CDC25B-CDK2 inh,HIV TAR-Tat
Cc1csc2nc(COc3ccccc3)cc(=O)n12,-1.2,-0.35
Cc1cc2c(cc3c(SCC(=O)NCc4ccco4)nncn32)o1,/,27*
CN(C)CCCNc1cc(N2CCOCC2)c2noc3c2c1C(=O)c1ccccc1-3,-2.6,12*
N#CC1=C2SCN(C3CCCCC3)CN2C(=O)CC1c1cccc2ccccc12 (stereo unspecified),4.2*,0.13
Cc1c(NC(=O)Nc2ccccc2Cl)sc2nc3n(c(=O)c12)CCC(C)CC3 (stereo unspecified),-2.5,0.25
O=c1cc(-c2cccnc2)nc2cc(-c3ccco3)[nH]n12,19*,/
Cn1c(CSc2ccccc2)n[nH]c1=S,-0.72,/
Fc1ccccc1C(c1nnc(-c2ccccc2)o1)N1CCc2ccccc2C1 (stereo unspecified),/,0.81
COc1ccc(C2CC(=O)N3CN(c4ccccc4)CSC3=C2C#N)c(OC)c1 (stereo unspecified),5.2*,-1.4
CCC(=O)N1CCc2cc(Br)cc(S(=O)(=O)NCCN3CCCCC3C)c21 (stereo unspecified),3.4,/
O=C(CSc1ccc2nnc(-c3ccc(F)cc3)n2n1)Nc1nccs1,-16,/
Cc1ccccc1Nc1c(-c2ccc3c(c2)OCC(=O)N3)c(=O)c1=O,/,1.2
N/C(=N/c1ccccn1)c1ccc(Cl)cc1,-1.2,/
O=C(Nc1cccc2nsnc12)c1nc(-n2cnnc2)ccc1Br,/,2.5
Cc1ccnc(NS(=O)(=O)c2ccc(NC(=O)c3nn(-c4ccc(Cl)cc4)ccc3=O)cc2)n1,-0.68,-0.34
Cc1cc2nc(NC3=NCN(CCCN4CCOCC4)CN3)nc(C)c2cc1C,0.99,0.9
CCc1noc2nc(C)nc(N3CCCC(C(=O)NC4CC4)C3)c12 (stereo unspecified),/,3.7
CN(C)CCCNc1cc(N2CCN(c3ccccn3)CC2)c2noc3c2c1C(=O)c1ccccc1-3,1.2,7.2*
CC(C)(C)Sc1ccc2n[nH]c(=O)n2n1,0.75,2
N#CC1=C(N)Oc2c(oc(CO)cc2=O)C1c1ccc(Cl)cc1 (stereo unspecified),-0.45,/
CCC12CN3CC(CC)(CN(C1)C3C1CCCCC1)C2=O (stereo unspecified),-0.54,0.46
